From PubChem BioAssay
This is a sample that favours compounds with a hit; in the whole collection about 18% have one here.
LDHA inh = qHTS assay for inhibitors of human lactate dehydrogenase; L-lactate dehydrogenase A chain (Homo sapiens), P00338; activity change, % (values are at about 110 or 230 µM); purified LDHA, NADH/diaphorase-resazurin fluorescence; hits give low values; hit rate 0.15% among 480,000; in the data active = activity change below about -30%; inconclusive = mostly about -25% to -30%;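 note: plate controls were DMSO wells for no effect and wells without enzyme for full effect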
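Enzyme activity of human lactate dehydrogenase 5 (2 nM; 0.06 mM NADH, 0.2 mM pyruvate, 5 min, RT) is measured via a resazurin/diaphorase fluorescence readout of residual NADH.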
TDP1 cell noCPT = qHTS for Inhibitors of human tyrosyl-DNA phosphodiesterase 1 (TDP1): qHTS in cells in absence of CPT | DT40 Tdp1-/- hTDP1 cells, no CPT, ATP luminescence, 48 h | Potency, µM (highest dose often 46.2 µM), inactives show at the top dose activity change, negative = growth inhibition, actives largely listed as inhibitors | hit rate 15% among 420,000 | AID 686978, 2013; note: potency is the fitted concentration of half-maximal effect; nearly all actives have a fitted effect of over 55% in size
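Growth kinetics read by CellTiter-Glo luminescence after ≥48 hr at 37 °C. Cells: DT40 Tdp1-/- stably carrying human TDP1, 400 per well, compound exposure in the absence of CPT (DMSO vehicle).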
TDP1 cell CPT = qHTS for Inhibitors of human tyrosyl-DNA phosphodiesterase 1 (TDP1): qHTS in cells in presence of CPT. chicken DT40 Tdp1-/-;hTDP1 cells + 20 nM CPT, ATP luminescence, 48 h. AID 686979, 2013. hit rate 12% among 420,000. Potency, µM (titrated, usually from 46.2 µM), without a hit: at the top dose activity change, negative = growth inhibition, usual class: inhibitors; note: potency is the fitted concentration of half-maximal effect; nearly all actives have a fitted effect of over 55% in size
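Chicken DT40 Tdp1-/- cells complemented with human TDP1, 400 cells/well, exposed to compounds plus 20 nM camptothecin for at least 48 h at 37 C; viability read as ATP content by CellTiter-Glo luminescence.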
VP16 counter = VP16 counterscreen qHTS for inhibitors of ROR gamma transcriptional activity. Potency, µM (titrated, usually from 53.6 µM), inactives show at the top dose activity, negative = inhibition, most hits filed as inhibitors. hit rate 3.5% among 310,000. Drosophila S2 Gal4-VP16 UAS-luciferase, luminescence, 20 h. AID 2546, 2010;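 note: Gal4-VP16 expression switched on by copper sulfate through the metallothionein promoter; potency is the fitted concentration of half-maximal effect; nearly all actives have a fitted effect of over 50% in size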
RORg inh = qHTS for inhibitors of ROR gamma transcriptional activity. hit rate 5.4% among 310,000. Potency, µM (titrated, usually from 53.6 µM), inactives show at the top dose activity change, negative = inhibition, usual class: inhibitors. Drosophila S2 Gal4-RORgamma UAS-luciferase reporter, 20 h. AID 2551, 2010; note: potency is the fitted concentration of half-maximal effect; nearly all actives have a fitted effect of over 60% in size
Target sequence (P51450 whole entry, looked up, the tested form may be a part): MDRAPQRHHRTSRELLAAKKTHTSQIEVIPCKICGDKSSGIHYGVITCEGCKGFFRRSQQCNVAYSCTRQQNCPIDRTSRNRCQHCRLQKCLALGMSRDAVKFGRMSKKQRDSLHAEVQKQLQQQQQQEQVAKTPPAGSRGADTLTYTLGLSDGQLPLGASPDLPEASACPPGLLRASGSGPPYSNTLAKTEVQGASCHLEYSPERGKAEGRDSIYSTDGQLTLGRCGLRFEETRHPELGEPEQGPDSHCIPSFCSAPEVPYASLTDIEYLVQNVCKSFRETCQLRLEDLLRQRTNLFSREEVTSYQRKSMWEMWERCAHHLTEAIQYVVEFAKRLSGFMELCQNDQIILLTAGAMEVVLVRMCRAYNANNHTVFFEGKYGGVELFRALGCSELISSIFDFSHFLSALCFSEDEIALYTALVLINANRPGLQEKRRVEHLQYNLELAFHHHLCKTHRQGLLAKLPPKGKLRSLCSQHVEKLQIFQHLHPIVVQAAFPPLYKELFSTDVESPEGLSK
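Drosophila S2 cells stably expressing Gal4-DBD/mouse RORγ fusion under metallothionein promoter plus UAS-luciferase; compound 1 h, then 700 uM CuSO4 induction for 20 h at ambient temperature; inhibition read as reduced luminescence.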
IL-1B inflam inh = qHTS for Inhibitors of Inflammasome Signaling: IL-1-beta AlphaLISA Primary Screen. hit rate 4.7% among 360,000. AID 743279, 2014. THP-1 LPS/ATP IL-1B secretion, AlphaLISA, 16 h; hits give low values. activity change, % at 57.5 µM; in the data active = activity change below about -50%; inconclusive = mostly about -30% to -49%
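THP-1 cells pretreated 1 hr with compounds (up to 57.5 uM final), then stimulated with LPS (250 ng/mL final) plus ATP (1.25 mM final); secreted IL-1B measured by AlphaLISA after 16 hr, decreased signal indicating inhibition.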
An asterisk follows results filed as active; ? = inconclusive; . = not tested or not shown; ! = not active in a repeat. Unless noted, calls come from the whole dose curve; as a rule, active = well fitted curve in the direction sought with a large enough effect; inconclusive = small, poorly fitted or top-dose-only effect, or another doubt; inactive = no such curve, though single readings can be large; an effect the other way counts as inactive or inconclusive. Unless noted, % is set by controls: 0 for no effect and ±100 for the full control effect.

SMILES | LDHA inh | TDP1 cell noCPT | TDP1 cell CPT | VP16 counter | RORg inh | IL-1B inflam inh
COCCn1cnc2c1c(=O)n(CC(=O)Nc1c(C)cccc1C)c(=O)n2CC(C)C | -3.1 | . | . | . | . | .
CSc1ccc(/C=C/C(=O)c2ccc(S(=O)(=O)NCC(=O)O)cc2)cc1 | 3.9 | . | . | . | . | .
Cc1[nH]c2ccccc2c1SCCN | -14.0 | ? | ? | . | . | -14.8
CCOCCCn1c(=S)[nH]c2cc(C(=O)N3CCN(C4CCCCC4)CC3)ccc2c1=O | -0.6 | ? | 23.1µM* | -13.9% | 0.0% | 6.3
Cn1cnc([N+](=O)[O-])c1Sc1nc(N)nc2c1ncn2C1CC(O)C(CO)O1 (stereo not drawn) | -5.7 | 13µM* | ? | . | . | -14.8
Cc1ccccc1-c1noc(CCC(=O)Nc2cccc(C)c2C)n1 | -4.3 | 16.4µM* | -10.3% | . | . | .
COc1ccc(OC(=O)c2nc(SCc3ccc(F)cc3)ncc2Cl)cc1 | -0.6 | -12.0% | -14.3% | . | . | .
CC(C)(C)NC(=S)NNC(=O)[C@H]1C[C@@H]1c1ccccc1 | -1.6 | ? | ? | -22.8% | 0.562µM* | 1.1
CCN(C(=S)NCc1ccccc1)c1ccccc1 | -2.0 | 7.8% | -14.2% | -8.0% | 14.1µM* | 40.4
CN(Cc1cc([N+](=O)[O-])c2cccnc2c1O)C1CCCCC1 | . | . | . | ? | 3.98µM* | .
O=C(Nc1ccc(S(=O)(=O)N(Cc2ccccc2)c2ccccc2)cc1)c1ccc(F)cc1 | -3.4 | 6.51µM* | 23.1µM* | . | . | .
COc1cc2c(cc1OC)C(C)N(C(=O)c1ccc(C)o1)CC2 (stereo not drawn) | -2.5 | 20.6µM* | 25.9µM* | 3.2% | -10.7% | -10.0
Cc1ccc2oc(C(=O)Nc3nnc(CC(C)C)s3)c(C)c2c1 | -7.4 | 2.9% | ? | 1.7% | 7.08µM* | 0.0
Cc1ccc(-c2nn(Cc3ccccc3)cc2/C=C/C(=O)O)cc1 | -9.0 | -0.6% | -10.1% | -2.6% | ? | 42.4
COc1ccc(Cl)c(N2CC(c3nc4ccccc4n3C(C)C)CC2=O)c1 (stereo not drawn) | 4.5 | . | . | . | . | .
C=C(C)C1CC=C(CN2CCC(O)CC2)CC1 (stereo not drawn) | -1.8 | 0.8% | -21.2% | -4.6% | -3.8% | -2.8
COc1ccc2ccc3c(c2c1)N=CC1(O3)N(C)c2ccccc2C1(C)C (stereo not drawn) | 41.8 | 23.1µM* | ? | 10.8% | ? | -1.8
CC(=O)c1cccc(NC(=O)c2cc3ccccn3n2)c1 | -10.2 | ? | -22.1% | ? | 8.91µM* | -19.4
Nc1nc(C23CC4CC(CC(C4)C2)C3)[nH]c(=O)n1 | -6.3 | 1.3% | 2.3% | 5.0% | 19.5% | -2.2
Cc1[nH]nc2c1C(c1c(F)cccc1Cl)C1=C(COC1=O)N2 (stereo not drawn) | -6.8 | . | . | . | . | .
CCN(C(=S)Nc1cccnc1)c1cccc2ccccc12 | 13.0 | -2.1% | -29.6% | 6.4% | -28.8% | 35.7
CCOC(=O)c1c(C)[nH]c(C)c1S(=O)(=O)N(C)CC(=O)N1CCN(c2cccc(C)c2C)CC1 | -8.7 | ? | 18.4µM* | . | . | .
Cc1cc(NC(=O)CSc2nnc(-c3cccnc3)n2C2CC2)no1 | 0.2 | . | . | . | . | .
CC(C)(C)NC(=O)CSc1nc2ccc(NC(=O)CSc3nnnn3Cc3ccccc3)cc2s1 | -1.0 | 10.3µM* | 8.2µM* | 11.2µM* | -41.0% | -29.1
COc1ccc2sc3ccccc3c(=O)c2c1 | -1.8 | 5.6% | 7.9% | -9.6% | -30.3% | -0.7
SMILES | LDHA inh | TDP1 cell noCPT | TDP1 cell CPT | VP16 counter | RORg inh | IL-1B inflam inh
COc1ccc(C(=O)OCC(=O)Nc2cc(S(=O)(=O)N3CCOCC3)ccc2N2CCCC2)cc1 | 1.9 | -18.1% | 3.0% | -10.2% | 12.9% | -63.8*
CCOC(=O)C(C(C)=O)C(c1ccc(OCCC(C)C)cc1)C(C(C)=O)C(=O)OCC (stereo not drawn) | -5.8 | 16.4µM* | ? | -2.6% | ? | -2.6
CCCc1cc(NCc2ccccn2)n2c(nc3ccccc32)c1C#N | -6.1 | 18.4µM* | ? | -3.3% | 8.5% | -9.7
CCCCNC(=O)C1CCN(C(=O)c2ccc(C(F)(F)F)cc2)CC1 | 12.6 | . | . | . | . | .
CCc1ccc(OCCCSc2nc(-c3ccc(C(C)(C)C)cc3)nc3cc(=O)[nH]n23)cc1 | -3.6 | 23.1µM* | ? | . | . | .
COc1ccc2c(Sc3ccccc3)c(C(=O)NCCCN3CCCCC3)[nH]c2c1 | 3.0 | 18.4µM* | ? | . | . | .
Cc1ccc(C2=NS(=O)(=O)N(C)C(C(=O)Nc3cccc(O)c3)=C2)cc1 | -0.4 | . | . | . | . | .
COc1ccc(N2CCN(C(c3ccc(C)cc3)c3nnnn3C(C)(C)C)CC2)cc1 (stereo not drawn) | 3.4 | 14.1µM* | ? | . | . | .
O=C(O)c1cc(-c2ccc(F)cc2)on1 | 8.3 | . | . | . | . | .
COC(=O)[C@H]1[C@@H]2C[C@@H]3c4[nH]c5ccccc5c4CCN3C[C@H]2CC[C@H]1O | . | -23.5% | 4.8% | -4.2% | 19.1% | .
CCCCNc1cc(N2CCN(C3CCCCC3)CC2)c2noc3c2c1C(=O)c1ccccc1-3 | 11.9 | 5.17µM* | 5.17µM* | . | . | .
CCCCCCCCCC[n+]1cccc2cc(Br)ccc21 | . | 1.26µM* | 0.631µM* | . | . | .
COc1ccc(C(C)C)cc1-c1cncc(NC(C)=O)n1 | -5.2 | ? | -26.1% | . | . | -95.7*
CC(=O)c1ccc(NC(=S)N2CCC(Cc3ccccc3)CC2)cc1 | -10.8 | ? | -20.7% | -3.5% | 20.1% | -79.1*
